Assay results as given in PubChem BioAssay (EPA / NIEHS).
Inconclusive results are not listed. Calls of active or inactive are those of the source. The calls were made as follows, unless noted: active = hit-call score of the fitted dose curve at least 0.9, where 1 is the maximum; inactive = score below 0.9.

Assays:
[1] = target: Nucleoli Translocation, AR (gene 367) (UniProt P10275); experiment: UPITT_HCI_U2OS_AR_TIF2_Nucleoli_Antagonist: University of Pittsburgh U2OS Androgen Receptor-Transcriptional Intermediary Factor 2 (AR-TIF2) Antagonism High Content Imaging Assay for Nucleoli Translocation (AID 2283997; active = hit-call score of the fitted dose curve at least 0.9, where 1 is the maximum)
Nucleoli Translocation, AR (gene 367), sequence (P10275 whole entry, looked up, the tested form may be a part): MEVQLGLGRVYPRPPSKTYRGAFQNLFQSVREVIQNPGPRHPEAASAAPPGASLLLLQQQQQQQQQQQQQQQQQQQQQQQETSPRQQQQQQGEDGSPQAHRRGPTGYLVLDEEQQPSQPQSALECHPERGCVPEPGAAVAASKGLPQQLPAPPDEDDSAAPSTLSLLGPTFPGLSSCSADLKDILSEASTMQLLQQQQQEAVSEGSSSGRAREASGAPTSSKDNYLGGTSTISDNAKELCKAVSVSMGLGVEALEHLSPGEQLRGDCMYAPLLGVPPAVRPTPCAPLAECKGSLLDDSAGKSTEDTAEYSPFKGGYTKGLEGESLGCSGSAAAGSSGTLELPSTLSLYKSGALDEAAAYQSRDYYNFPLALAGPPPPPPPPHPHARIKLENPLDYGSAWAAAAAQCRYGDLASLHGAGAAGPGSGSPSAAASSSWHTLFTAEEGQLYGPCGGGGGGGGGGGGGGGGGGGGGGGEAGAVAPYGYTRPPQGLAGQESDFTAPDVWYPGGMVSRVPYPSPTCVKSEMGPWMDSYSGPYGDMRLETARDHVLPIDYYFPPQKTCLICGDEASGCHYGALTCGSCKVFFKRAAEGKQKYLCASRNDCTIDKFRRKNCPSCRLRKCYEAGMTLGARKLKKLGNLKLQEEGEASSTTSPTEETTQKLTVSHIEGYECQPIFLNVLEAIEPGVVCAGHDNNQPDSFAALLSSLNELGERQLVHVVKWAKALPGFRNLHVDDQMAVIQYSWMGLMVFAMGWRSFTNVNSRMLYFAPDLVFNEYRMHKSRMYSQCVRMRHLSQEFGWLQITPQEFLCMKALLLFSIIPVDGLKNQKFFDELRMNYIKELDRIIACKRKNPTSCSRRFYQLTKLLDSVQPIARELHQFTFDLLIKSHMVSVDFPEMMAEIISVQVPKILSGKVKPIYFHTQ
Method in brief: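 Compounds are added at 20 uM final concentration in 0.2% DMSO to U2OS cells carrying AR-RFP and TIF2-GFP fusions. Nucleolar AR-RFP fluorescence is then quantified by automated imaging. Antagonism is fitted positively against DHT baseline.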

[2] = target: Ratio of Nucleoli Translocation and Cytoplasm, AR (gene 367) (UniProt P10275); experiment: UPITT_HCI_U2OS_AR_TIF2_Nucleoli_Cytoplasm_Ratio_Agonist: University of Pittsburgh U2OS Androgen Receptor-Transcriptional Intermediary Factor 2 (AR-TIF2) Agonism High Content Imaging Assay for Ratio of Nucleoli Translocation and Cytoplasm (AID 2284000; active = hit-call score of the fitted dose curve at least 0.9, where 1 is the maximum;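 also: hits raise the red nucleolar to cytoplasm ratio above vehicle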)
Ratio of Nucleoli Translocation and Cytoplasm, AR (gene 367), sequence (P10275 whole entry, looked up): as the sequence (P10275 whole entry, looked up, the tested form may be a part) above
Method in brief: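 Human osteosarcoma U2OS line, AR-RFP plus TIF2-GFP; compounds 0.195–50 uM final, 0.5% DMSO. Readout: nucleolar/cytoplasmic RFP ratio by HCI, positive direction vs DMSO baseline.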

[3] = target: Nucleoli Translocation, AR (gene 367) (UniProt P10275); experiment: UPITT_HCI_U2OS_AR_TIF2_Nucleoli_Agonist: University of Pittsburgh U2OS Androgen Receptor-Transcriptional Intermediary Factor 2 (AR-TIF2) Agonism High Content Imaging Assay for Nucleoli Translocation (AID 2283998; active = hit-call score of the fitted dose curve at least 0.9, where 1 is the maximum)
Method in brief: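 RFP-AR / GFP-TIF2 cells; cpds diluted in serum-free medium; single-point screen 20 uM final (0.2% DMSO), actives confirmed in triplicate; conc-response 0.195–50 uM final (0.5% DMSO). Readout: nucleolar red fluorescence, positive direction vs DMSO.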

[4] = target: Ratio of Nucleoli Translocation and Cytoplasm, AR (gene 367) (UniProt P10275); experiment: UPITT_HCI_U2OS_AR_TIF2_Nucleoli_Cytoplasm_Ratio_Antagonist: University of Pittsburgh U2OS Androgen Receptor-Transcriptional Intermediary Factor 2 (AR-TIF2) Antagonism High Content Imaging Assay for Ratio of Nucleoli Translocation and Cytoplasm (AID 2283999; active = hit-call score of the fitted dose curve at least 0.9, where 1 is the maximum;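 also: antagonists lower the DHT-driven ratio of nucleolar to cytoplasmic red signal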)
Method in brief: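 Read-out is the ratio of nucleolar to cytoplasmic AR-RFP fluorescence, imaged by high-content microscopy in U2OS cells coexpressing TIF2-GFP. Single-point 20 uM screen, triplicate confirmation, then 0.195–50 uM dose response; activity referenced to DHT baseline.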

[5] = CCTE_Shafer_MEA_acute_spike_number: CCTE's Neural Acute Assay for Total Number of Spikes, Shafer Lab (AID 2284008)
Method in brief: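 Rat cortical cultures, DIV 13/15, 37 C. 40 min baseline rec, cpd 0.03-40 uM, 40 min post-dose rec. Band-pass 300-5000 Hz, spike threshold 8x rms; % change in spike count per well, DMSO neg ctrl, loss-of-signal fit.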

[6] = CCTE_Shafer_MEA_acute_firing_rate_mean: CCTE's Neural Acute Assay for Mean Firing Rate, Shafer Lab (AID 2284009);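 also: analyzed for loss of signal so actives lower firing rate relative to DMSO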
Method in brief: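 Rat cortical neuron cultures matured to DIV 13 or 15, equilibrated 20 min at 37 C, then recorded 40 min for baseline. Compound (0.03-40 uM) added and a further 40 min recorded; percent change in mean firing rate calculated per well.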

[7] = CCTE_Shafer_MEA_acute_burst_number: CCTE's Neural Acute Assay for Single-Electrode Bursts, Shafer Lab (AID 2284013)
Method in brief: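 Percent change in single-electrode burst number per well, from 40-min recordings taken before and after adding compound (0.03-40 uM) to primary rat cortical neurons on MEA plates at DIV 13 or 15, 37 C.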

[8] = CCTE_Shafer_MEA_acute_burst_duration_mean: CCTE's Neural Acute Assay for Mean Burst Duration, Shafer Lab (AID 2284014);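 also: hits are decreases in mean burst duration relative to DMSO controls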
Method in brief: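 Rat cortical cultures, DIV 13/15; 40 min baseline, then 40 min with compound (0.03-40 uM), 37 C. Spikes: 300-5000 Hz band-pass, 8x rms threshold. Read-out: % change in mean single-electrode burst duration, DMSO-referenced, loss direction.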

[9] = CCTE_Shafer_MEA_acute_per_burst_spike_number_mean: CCTE's Neural Acute Assay for Average Number of Spikes Per Burst, Shafer Lab (AID 2284015);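 also: hits are decreases in mean spikes per burst versus baseline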
Method in brief: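 Percent change in mean spikes per single-electrode burst is compared between a 40 min baseline and a 40 min recording with compound (0.03-40 uM). Cultures were rat cortical neurons on MEA plates at DIV 13 or 15, recorded at 37 C, with DMSO as the negative control.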

[10] = CCTE_Shafer_MEA_acute_interburst_interval_mean: CCTE's Neural Acute Assay for Mean Interburst Interval, Shafer Lab (AID 2284016);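 also: percent change of mean interburst interval versus each well's own pre-dose baseline; curves fitted for decrease in interburst interval relative to DMSO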
Method in brief: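 Percent change in mean single-electrode interburst interval was calculated per well from 40 min recordings before and after compound (0.03-40 uM). Recordings were made at 37 C on rat cortical cultures at DIV 13 or 15, with spikes detected at 8x rms threshold.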

[11] = CCTE_Shafer_MEA_acute_burst_percentage_std: CCTE's Neural Acute Assay for Standard Deviation of Burst Percentage, Shafer Lab (AID 2284018);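 also: fitted in the negative direction so actives lower burst percentage SD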
Method in brief: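 Rat primary cortical neurons on 48-well MEAs, DIV 13 or 15, 37 C. 40-min baseline then 40-min recording with compound (0.03-40 uM); well-level SD of per-electrode burst spike percentage, expressed as percent change from baseline.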

[12] = CCTE_Shafer_MEA_acute_per_network_burst_spike_number_mean: CCTE's Neural Acute Assay for Average Number of Spikes in a Network Burst, Shafer Lab (AID 2284019)
Method in brief: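 Rat cortical cultures, DIV 13/15; spike threshold 8x rms noise, 300-5000 Hz band-pass, 12.5 kHz sampling; wells need >/= 10 active electrodes. Compound 0.03-40 uM, 40 min, 37 C; % change vs own baseline, DMSO negative control.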

[13] = CCTE_Shafer_MEA_acute_per_network_burst_spike_number_std: CCTE's Neural Acute Assay for Standard Deviation of Number of Spikes in a Network Burst, Shafer Lab (AID 2284020);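 also: fitted for decrease in spike-number SD versus DMSO so actives lower it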
Method in brief: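 Rat cortical cultures, DIV 13/15, 37 C; 20-min stabilisation, 40-min baseline, compound 0.03-40 uM, 40-min re-record. Spikes detected at 8x rms noise (300-5000 Hz band-pass). Readout: % change from baseline in per-burst spike-number SD.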

[14] = CCTE_Shafer_MEA_acute_per_network_burst_electrodes_number_mean: CCTE's Neural Acute Assay for Mean Number of Electrodes in a Network Burst, Shafer Lab (AID 2284021);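 also: curves fitted for decreases only so hits reduce electrodes per burst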
Method in brief: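 Readout: % change in mean electrodes active per network burst, post- vs pre-treatment, each well. Spikes detected at 8x rms noise after 300-5000 Hz band-pass; rat cortical cultures, DIV 13/15, compounds 0.03-40 uM, DMSO baseline.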

[15] = CCTE_Shafer_MEA_acute_cross_correlation_area: CCTE's Neural Acute Assay for Area of Cross Correlation, Shafer Lab (AID 2284024);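 also: area under pooled inter-electrode spike cross-correlation near zero lag as percent change from own baseline; curves fitted for loss of cross-correlation area so actives lower synchrony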
Method in brief: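 Rat cortical cultures, DIV 13/15, MEA; spikes detected at 8x rms noise (300-5000 Hz band-pass). Compound 0.03-40 uM, ≥3 wells each. Readout: % change in pooled inter-electrode cross-correlation area vs own baseline; DMSO negative control.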

[16] = CCTE_Shafer_MEA_acute_cross_correlation_HWHM: CCTE's Neural Acute Assay for Cross Correlation at Half Width at Half Maximum, Shafer Lab (AID 2284026);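 also: spontaneous network firing of rat primary cortical neurons on multiwell microelectrode arrays; percent change per well from pre-dose baseline in spike cross-correlogram half width; hits are a decrease in cross-correlogram half width relative to DMSO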
Method in brief: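 Read-out: half width at half maximum of action-potential cross-correlogram, percent change versus pre-treatment baseline, fitted in loss direction against DMSO. Rat cortical cultures, DIV 13 or 15, dosed 0.03-40 uM, 40-min recordings at 37 C.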

[17] = CCTE_Harrill_HTTr_Apoptosis_MCF7: CCTE's 6-hour Apoptosis Assessment for the High-Throughput Transcriptomics (HTTr) Platform, in MCF-7 cells cultured in DMEM + 10% fetal bovine serum, Harrill Lab (AID 2284011)
Method in brief: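 Read-out: CellEvent Caspase 3/7 Green signal by high content imaging, gain-of-signal indicating apoptosis. MCF-7 cells, DMEM + 10% FBS, eight-point dilution series, 6 h exposure. Curves fitted bidirectionally relative to DMSO negative control.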

DIO1 (gene 1733) = experiment: CCTE_GLTED_hDIO1: CCTE's human Deiodinase 1 (DIO1) Inhibition Assay, Great Lakes Toxicology and Ecology Division (GLTED) Lab (AID 2283987; active = hit-call score of the fitted dose curve at least 0.9, where 1 is the maximum;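 also: isolated human DIO1 enzyme in a cell-free setup rather than cells; enzyme activity read as free iodide liberated from substrate via Sandell-Kolthoff colorimetry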)
Method in brief: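 Steps: human DIO1 enzyme plus test chemical, 3 h incubation; free iodide then quantified in a second Sandell-Kolthoff step by absorbance. DMSO served as negative control and baseline.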

[18] = CCTE_Harrill_HTTr_Viability_MCF7: CCTE's 6-hour Cell Viability Assessment for the High-Throughput Transcriptomics (HTTr) Platform, in MCF-7 cells cultured in DMEM + 10% fetal bovine serum, Harrill Lab (AID 2284010)
Method in brief: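 PI exclusion, high-content imaging; 8-pt dilution series, 6 h exposure; bidirectional fit vs DMSO (neg. ctrl/baseline); gain of signal = loss of membrane integrity.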

[19] = CCTE_Harrill_HTTr_CellCount_MCF7: CCTE's Cell Proliferation Assessment for the High-Throughput Transcriptomics (HTTr) Platform, Harrill Lab (AID 2284012; active = hit-call score of the fitted dose curve at least 0.9, where 1 is the maximum;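 also: count of Hoechst-stained nuclei per well by high-content imaging in MCF-7 cells; cells exposed to compound for six hours; intended direction is loss of nuclei count meaning fewer cells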)
Method in brief: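 Readout: Hoechst nuclear count by high-content imaging. MCF-7, 8-point dilution series, 6 h exposure. Bidirectional fit vs DMSO baseline.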

CCCCC[Si](OCC)(OCC)OCC
outcome [1]: inactive
outcome [2]: inactive

O=C[C@@H](O)[C@H](O)[C@H](O)CO
outcome [1]: inactive
outcome [3]: inactive
outcome [4]: inactive
outcome [2]: inactive

NCCNCCN
outcome [5]: inactive
outcome [6]: inactive
outcome [7]: inactive
outcome [8]: inactive
outcome [9]: inactive
outcome [10]: inactive
outcome [11]: inactive
outcome [12]: inactive
outcome [13]: inactive
outcome [14]: inactive
outcome [15]: inactive
outcome [16]: inactive

CC(C)(COC(=O)c1ccccc1)COC(=O)c1ccccc1
outcome [5]: inactive
outcome [6]: inactive
outcome [7]: inactive
outcome [8]: inactive
outcome [9]: inactive
outcome [10]: inactive
outcome [11]: inactive
outcome [12]: inactive
outcome [13]: inactive
outcome [14]: inactive
outcome [15]: inactive
outcome [16]: inactive

CCCCCCCCC=O
outcome [5]: inactive
outcome [6]: inactive
outcome [17]: inactive
outcome [7]: inactive
outcome [8]: inactive
outcome [9]: inactive
outcome [10]: inactive
outcome [11]: inactive
outcome [12]: inactive
outcome [13]: inactive
outcome [14]: inactive
outcome [15]: inactive
outcome [16]: inactive

C=C[Si](OCC)(OCC)OCC
outcome [5]: inactive
outcome [6]: inactive
outcome [7]: inactive
outcome [8]: inactive
outcome [9]: inactive
outcome [10]: inactive
outcome [11]: inactive
outcome [12]: inactive
outcome [13]: inactive
outcome [14]: inactive
outcome [15]: inactive
outcome [16]: inactive

CCN(CC)c1ccc(C(=C2C=CC(=[N+](CC)CC)C=C2)c2ccc(S(=O)(=O)O)cc2S(=O)(=O)[O-])cc1
outcome [1]: inactive
outcome [2]: inactive

CCCCCCCCCCCCCC(=O)O
AC50 (DIO1 (gene 1733)): 166 µM (active)
outcome [18]: inactive
outcome [17]: inactive
outcome [19]: inactive

S=C(S)NCCNC(=S)S
outcome [18]: inactive

C=CCOC(=O)CCC1CCCCC1
outcome [5]: inactive
outcome [6]: inactive
outcome [18]: inactive
outcome [17]: inactive
outcome [19]: inactive
outcome [7]: inactive
outcome [8]: inactive
outcome [9]: inactive
outcome [10]: inactive
outcome [11]: inactive
outcome [12]: inactive
outcome [13]: inactive
outcome [14]: inactive
outcome [15]: inactive
outcome [16]: inactive

CCC(=O)OCc1ccccc1
outcome [5]: inactive
outcome [6]: inactive
outcome [19]: inactive
outcome [7]: inactive
outcome [8]: inactive
outcome [9]: inactive
outcome [10]: inactive
outcome [11]: inactive
outcome [12]: inactive
outcome [13]: inactive
outcome [14]: inactive
AC50 [15]: 0.00943 µM (active)
outcome [16]: inactive
